Laboratory results published in ChEMBL document CHEMBL1961873, “Compounds: GSK PKIS; Assays: Nanosyn kinase panel” (2012).

Experiments:
[1] = target: T1, Serine/threonine-protein kinase D2 (Homo sapiens) (UniProt Q9BZL6); settings: at 1 µM;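 note: mean value of PRKD2 inhibition, from the GSK PKIS screening panel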
T1 sequence (whole entry): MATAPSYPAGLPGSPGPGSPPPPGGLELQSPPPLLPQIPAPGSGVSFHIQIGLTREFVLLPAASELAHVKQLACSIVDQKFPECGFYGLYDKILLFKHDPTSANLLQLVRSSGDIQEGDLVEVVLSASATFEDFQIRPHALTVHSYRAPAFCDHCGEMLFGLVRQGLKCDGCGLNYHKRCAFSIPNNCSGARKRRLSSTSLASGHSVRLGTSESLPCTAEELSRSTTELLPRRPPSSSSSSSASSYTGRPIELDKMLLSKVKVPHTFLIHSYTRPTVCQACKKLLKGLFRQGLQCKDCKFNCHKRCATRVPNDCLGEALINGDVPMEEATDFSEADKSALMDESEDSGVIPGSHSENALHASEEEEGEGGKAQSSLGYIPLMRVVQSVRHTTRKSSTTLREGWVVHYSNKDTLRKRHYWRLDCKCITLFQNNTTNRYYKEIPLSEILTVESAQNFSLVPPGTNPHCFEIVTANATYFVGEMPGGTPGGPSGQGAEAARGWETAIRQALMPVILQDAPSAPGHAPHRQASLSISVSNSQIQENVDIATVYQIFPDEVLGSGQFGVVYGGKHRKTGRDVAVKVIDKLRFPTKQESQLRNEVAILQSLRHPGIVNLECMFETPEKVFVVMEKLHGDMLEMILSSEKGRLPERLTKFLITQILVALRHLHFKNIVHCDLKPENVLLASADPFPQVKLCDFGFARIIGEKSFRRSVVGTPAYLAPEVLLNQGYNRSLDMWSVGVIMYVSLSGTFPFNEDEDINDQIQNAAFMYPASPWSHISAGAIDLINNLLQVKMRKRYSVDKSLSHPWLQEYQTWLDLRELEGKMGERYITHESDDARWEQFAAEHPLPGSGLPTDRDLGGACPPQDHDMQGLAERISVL

[2] = target: T2, Serine/threonine-protein kinase D3 (Homo sapiens) (UniProt O94806); settings: at 0.1 µM
T2 sequence (whole entry): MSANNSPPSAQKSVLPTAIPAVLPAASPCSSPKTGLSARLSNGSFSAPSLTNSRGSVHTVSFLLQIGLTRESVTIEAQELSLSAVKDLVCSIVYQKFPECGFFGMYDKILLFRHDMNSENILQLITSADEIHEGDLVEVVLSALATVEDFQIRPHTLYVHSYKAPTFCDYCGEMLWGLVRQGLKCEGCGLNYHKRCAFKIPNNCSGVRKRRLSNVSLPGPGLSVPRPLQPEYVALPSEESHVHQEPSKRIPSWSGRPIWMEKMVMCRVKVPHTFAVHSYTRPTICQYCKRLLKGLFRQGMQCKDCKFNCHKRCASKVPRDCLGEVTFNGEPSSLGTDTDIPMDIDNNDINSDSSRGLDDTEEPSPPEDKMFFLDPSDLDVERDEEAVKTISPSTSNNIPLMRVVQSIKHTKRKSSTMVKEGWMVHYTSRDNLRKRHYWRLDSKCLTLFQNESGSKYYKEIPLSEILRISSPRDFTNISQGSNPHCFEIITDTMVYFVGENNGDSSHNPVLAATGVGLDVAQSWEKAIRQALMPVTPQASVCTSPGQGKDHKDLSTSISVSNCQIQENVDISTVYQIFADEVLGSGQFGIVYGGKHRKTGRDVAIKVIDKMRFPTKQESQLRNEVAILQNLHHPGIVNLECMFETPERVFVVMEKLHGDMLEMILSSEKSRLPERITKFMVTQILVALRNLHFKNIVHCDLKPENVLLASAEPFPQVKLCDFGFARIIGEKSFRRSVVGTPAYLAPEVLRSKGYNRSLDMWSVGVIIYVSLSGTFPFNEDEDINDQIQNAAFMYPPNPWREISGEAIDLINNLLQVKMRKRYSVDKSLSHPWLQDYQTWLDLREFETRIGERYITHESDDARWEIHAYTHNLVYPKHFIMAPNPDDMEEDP

[3] = target: T2, Serine/threonine-protein kinase D3 (Homo sapiens); settings: at 1 µM
[4] = target: T3, cGMP-dependent protein kinase 1 (Homo sapiens) (UniProt Q13976); settings: at 0.1 µM
T3 sequence (whole entry): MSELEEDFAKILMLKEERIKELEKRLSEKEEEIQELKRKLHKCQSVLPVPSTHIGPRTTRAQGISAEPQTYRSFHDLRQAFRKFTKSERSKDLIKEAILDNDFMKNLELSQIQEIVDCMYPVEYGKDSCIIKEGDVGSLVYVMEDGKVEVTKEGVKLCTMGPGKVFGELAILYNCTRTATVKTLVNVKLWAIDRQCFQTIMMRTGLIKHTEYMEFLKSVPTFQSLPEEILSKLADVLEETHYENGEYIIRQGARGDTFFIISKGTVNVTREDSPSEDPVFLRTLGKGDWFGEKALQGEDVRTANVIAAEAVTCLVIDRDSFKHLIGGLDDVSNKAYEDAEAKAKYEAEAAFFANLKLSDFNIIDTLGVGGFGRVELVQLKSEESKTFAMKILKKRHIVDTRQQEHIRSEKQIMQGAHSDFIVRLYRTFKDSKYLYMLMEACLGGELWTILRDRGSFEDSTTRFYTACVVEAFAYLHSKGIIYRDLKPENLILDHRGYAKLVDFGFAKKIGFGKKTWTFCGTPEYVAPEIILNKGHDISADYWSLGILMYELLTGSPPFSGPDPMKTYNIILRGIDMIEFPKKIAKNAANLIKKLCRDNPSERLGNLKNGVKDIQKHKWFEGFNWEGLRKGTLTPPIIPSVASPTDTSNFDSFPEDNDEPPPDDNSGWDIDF

[5] = target: T3, cGMP-dependent protein kinase 1 (Homo sapiens); settings: at 1 µM
[6] = target: T4, cGMP-dependent protein kinase 2 (Homo sapiens) (UniProt Q13237); settings: at 0.1 µM
T4 sequence (whole entry): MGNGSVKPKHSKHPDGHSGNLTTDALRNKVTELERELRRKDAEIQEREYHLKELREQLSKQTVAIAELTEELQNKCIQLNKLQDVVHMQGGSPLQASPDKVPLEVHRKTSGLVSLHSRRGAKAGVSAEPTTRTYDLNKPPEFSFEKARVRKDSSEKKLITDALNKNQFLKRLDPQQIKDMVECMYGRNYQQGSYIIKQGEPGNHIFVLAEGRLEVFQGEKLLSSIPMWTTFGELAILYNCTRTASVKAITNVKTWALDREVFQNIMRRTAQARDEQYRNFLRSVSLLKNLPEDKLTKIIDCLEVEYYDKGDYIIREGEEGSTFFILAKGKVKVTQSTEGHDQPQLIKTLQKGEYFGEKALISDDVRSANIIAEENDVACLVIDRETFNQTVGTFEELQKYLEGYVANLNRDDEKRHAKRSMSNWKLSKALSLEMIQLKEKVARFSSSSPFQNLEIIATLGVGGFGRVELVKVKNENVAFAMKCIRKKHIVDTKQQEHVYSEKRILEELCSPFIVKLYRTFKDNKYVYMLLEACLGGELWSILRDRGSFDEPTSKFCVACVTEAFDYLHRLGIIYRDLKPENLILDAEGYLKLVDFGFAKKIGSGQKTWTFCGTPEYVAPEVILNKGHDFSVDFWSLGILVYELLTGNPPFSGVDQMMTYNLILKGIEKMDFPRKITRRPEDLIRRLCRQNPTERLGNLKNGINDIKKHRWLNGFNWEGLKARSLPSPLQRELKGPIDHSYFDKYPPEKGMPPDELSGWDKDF

[7] = target: T4, cGMP-dependent protein kinase 2 (Homo sapiens); settings: at 1 µM
[8] = target: T5, cAMP-dependent protein kinase catalytic subunit PRKX (Homo sapiens) (UniProt P51817); settings: at 0.1 µM
T5 sequence (whole entry): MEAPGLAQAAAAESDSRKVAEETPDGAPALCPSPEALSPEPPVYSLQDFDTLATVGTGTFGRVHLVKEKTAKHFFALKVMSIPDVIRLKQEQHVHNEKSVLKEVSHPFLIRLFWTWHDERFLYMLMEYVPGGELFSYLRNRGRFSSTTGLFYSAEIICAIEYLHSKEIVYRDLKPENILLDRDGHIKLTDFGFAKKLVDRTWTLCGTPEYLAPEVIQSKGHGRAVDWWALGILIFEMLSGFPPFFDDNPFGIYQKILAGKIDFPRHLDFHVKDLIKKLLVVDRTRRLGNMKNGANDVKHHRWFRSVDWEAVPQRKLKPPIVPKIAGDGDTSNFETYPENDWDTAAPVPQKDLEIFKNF

[9] = target: T5, cAMP-dependent protein kinase catalytic subunit PRKX (Homo sapiens); settings: at 1 µM
[10] = target: Rho-associated protein kinase 1 (Homo sapiens) (UniProt Q13464); settings: at 0.1 µM
[11] = target: Rho-associated protein kinase 1 (Homo sapiens) (UniProt Q13464); settings: at 1 µM
[12] = target: Rho-associated protein kinase 2 (Homo sapiens) (UniProt O75116); settings: at 0.1 µM
[13] = target: Rho-associated protein kinase 2 (Homo sapiens) (UniProt O75116); settings: at 1 µM
[14] = target: Ribosomal protein S6 kinase alpha-1 (Homo sapiens) (UniProt Q15418); settings: at 0.1 µM
[15] = target: Ribosomal protein S6 kinase alpha-1 (Homo sapiens) (UniProt Q15418); settings: at 1 µM
[16] = target: Ribosomal protein S6 kinase alpha-3 (Homo sapiens) (UniProt P51812); settings: at 0.1 µM
[17] = target: Ribosomal protein S6 kinase alpha-3 (Homo sapiens) (UniProt P51812); settings: at 1 µM
[18] = target: Ribosomal protein S6 kinase alpha-2 (Homo sapiens) (UniProt Q15349); settings: at 0.1 µM
[19] = target: Ribosomal protein S6 kinase alpha-2 (Homo sapiens) (UniProt Q15349); settings: at 1 µM
[20] = target: Ribosomal protein S6 kinase alpha-6 (Homo sapiens) (UniProt Q9UK32); settings: at 0.1 µM;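 note: reported value is the mean inhibition of RSK4, from the GSK PKIS kinase inhibitor screen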
Sequence of Ribosomal protein S6 kinase alpha-6 (Homo sapiens) (Q9UK32 whole entry): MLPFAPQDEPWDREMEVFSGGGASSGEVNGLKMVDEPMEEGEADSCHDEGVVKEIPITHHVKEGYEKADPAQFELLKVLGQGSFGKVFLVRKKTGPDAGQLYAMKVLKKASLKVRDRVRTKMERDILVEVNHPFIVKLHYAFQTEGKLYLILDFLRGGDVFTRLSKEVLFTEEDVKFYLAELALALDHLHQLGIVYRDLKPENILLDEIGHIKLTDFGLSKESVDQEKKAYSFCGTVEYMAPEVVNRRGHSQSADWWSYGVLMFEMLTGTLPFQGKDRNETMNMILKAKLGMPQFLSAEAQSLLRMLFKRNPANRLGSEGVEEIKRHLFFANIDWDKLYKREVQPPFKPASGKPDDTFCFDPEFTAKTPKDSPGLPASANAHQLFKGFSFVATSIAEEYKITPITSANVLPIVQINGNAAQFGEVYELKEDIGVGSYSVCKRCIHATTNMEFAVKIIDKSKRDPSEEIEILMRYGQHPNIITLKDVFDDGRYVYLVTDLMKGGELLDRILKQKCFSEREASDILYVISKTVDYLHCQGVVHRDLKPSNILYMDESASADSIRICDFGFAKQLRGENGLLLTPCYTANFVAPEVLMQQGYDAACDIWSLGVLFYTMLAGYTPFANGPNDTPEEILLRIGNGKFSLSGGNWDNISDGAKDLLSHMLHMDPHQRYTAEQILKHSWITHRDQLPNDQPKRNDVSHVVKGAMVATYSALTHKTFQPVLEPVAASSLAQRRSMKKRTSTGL

Sequence of Ribosomal protein S6 kinase alpha-1 (Homo sapiens) (Q15418 whole entry): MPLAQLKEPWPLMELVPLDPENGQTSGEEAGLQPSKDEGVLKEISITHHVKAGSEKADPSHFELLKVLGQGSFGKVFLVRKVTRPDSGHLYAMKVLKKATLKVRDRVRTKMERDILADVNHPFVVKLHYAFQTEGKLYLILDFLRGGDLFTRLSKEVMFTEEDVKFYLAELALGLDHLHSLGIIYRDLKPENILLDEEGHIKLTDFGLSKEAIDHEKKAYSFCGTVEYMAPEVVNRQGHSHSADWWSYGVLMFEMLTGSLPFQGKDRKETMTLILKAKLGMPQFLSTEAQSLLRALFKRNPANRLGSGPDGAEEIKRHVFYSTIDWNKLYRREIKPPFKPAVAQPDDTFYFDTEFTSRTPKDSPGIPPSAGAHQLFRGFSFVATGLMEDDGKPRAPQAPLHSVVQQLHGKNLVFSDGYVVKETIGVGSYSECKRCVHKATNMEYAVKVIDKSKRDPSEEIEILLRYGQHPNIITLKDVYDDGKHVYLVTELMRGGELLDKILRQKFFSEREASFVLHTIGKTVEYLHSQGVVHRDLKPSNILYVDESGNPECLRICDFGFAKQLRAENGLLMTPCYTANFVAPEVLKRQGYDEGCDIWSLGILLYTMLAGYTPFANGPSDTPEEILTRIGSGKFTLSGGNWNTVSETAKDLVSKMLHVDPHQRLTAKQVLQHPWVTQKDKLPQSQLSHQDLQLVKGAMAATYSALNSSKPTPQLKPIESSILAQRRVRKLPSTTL
Sequence of Ribosomal protein S6 kinase alpha-2 (Homo sapiens) (Q15349 whole entry): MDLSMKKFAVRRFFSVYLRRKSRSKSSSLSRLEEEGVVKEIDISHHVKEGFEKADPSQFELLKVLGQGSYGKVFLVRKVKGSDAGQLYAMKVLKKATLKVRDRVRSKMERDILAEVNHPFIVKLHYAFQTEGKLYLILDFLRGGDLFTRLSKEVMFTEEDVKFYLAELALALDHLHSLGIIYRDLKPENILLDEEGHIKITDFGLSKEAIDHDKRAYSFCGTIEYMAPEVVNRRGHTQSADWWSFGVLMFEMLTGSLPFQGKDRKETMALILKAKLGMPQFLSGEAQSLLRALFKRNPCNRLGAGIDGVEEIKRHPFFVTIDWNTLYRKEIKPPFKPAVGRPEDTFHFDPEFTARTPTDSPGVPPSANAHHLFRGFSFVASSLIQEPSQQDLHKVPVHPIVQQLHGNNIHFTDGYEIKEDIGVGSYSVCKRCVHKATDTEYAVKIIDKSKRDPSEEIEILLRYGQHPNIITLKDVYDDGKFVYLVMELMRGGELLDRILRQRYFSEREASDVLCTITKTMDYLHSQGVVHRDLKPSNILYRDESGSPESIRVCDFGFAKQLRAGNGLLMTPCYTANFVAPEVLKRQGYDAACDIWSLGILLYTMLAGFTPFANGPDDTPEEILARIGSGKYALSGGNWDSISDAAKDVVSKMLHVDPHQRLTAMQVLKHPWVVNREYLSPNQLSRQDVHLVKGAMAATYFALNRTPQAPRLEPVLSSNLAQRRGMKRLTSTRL
Sequence of Ribosomal protein S6 kinase alpha-3 (Homo sapiens) (P51812 whole entry): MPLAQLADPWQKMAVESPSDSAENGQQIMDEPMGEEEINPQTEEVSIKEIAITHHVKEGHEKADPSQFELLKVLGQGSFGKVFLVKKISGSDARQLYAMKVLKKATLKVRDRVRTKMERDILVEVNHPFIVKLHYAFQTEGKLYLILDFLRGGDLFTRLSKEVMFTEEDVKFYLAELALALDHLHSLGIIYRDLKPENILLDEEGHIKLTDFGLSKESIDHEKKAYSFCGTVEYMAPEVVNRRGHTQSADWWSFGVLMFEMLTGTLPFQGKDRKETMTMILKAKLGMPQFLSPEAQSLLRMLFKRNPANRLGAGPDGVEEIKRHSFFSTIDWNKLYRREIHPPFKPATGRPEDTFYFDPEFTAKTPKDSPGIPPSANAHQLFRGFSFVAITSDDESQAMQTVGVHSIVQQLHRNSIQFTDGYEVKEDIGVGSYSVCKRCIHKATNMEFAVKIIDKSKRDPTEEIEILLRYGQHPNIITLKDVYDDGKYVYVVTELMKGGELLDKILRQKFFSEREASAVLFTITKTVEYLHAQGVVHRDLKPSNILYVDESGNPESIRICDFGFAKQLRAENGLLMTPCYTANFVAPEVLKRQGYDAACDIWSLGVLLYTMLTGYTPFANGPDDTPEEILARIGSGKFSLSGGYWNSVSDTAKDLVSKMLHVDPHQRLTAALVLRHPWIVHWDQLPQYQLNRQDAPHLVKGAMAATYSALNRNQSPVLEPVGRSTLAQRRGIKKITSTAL
Sequence of Rho-associated protein kinase 1 (Homo sapiens) (Q13464 2-1354 limits assumed): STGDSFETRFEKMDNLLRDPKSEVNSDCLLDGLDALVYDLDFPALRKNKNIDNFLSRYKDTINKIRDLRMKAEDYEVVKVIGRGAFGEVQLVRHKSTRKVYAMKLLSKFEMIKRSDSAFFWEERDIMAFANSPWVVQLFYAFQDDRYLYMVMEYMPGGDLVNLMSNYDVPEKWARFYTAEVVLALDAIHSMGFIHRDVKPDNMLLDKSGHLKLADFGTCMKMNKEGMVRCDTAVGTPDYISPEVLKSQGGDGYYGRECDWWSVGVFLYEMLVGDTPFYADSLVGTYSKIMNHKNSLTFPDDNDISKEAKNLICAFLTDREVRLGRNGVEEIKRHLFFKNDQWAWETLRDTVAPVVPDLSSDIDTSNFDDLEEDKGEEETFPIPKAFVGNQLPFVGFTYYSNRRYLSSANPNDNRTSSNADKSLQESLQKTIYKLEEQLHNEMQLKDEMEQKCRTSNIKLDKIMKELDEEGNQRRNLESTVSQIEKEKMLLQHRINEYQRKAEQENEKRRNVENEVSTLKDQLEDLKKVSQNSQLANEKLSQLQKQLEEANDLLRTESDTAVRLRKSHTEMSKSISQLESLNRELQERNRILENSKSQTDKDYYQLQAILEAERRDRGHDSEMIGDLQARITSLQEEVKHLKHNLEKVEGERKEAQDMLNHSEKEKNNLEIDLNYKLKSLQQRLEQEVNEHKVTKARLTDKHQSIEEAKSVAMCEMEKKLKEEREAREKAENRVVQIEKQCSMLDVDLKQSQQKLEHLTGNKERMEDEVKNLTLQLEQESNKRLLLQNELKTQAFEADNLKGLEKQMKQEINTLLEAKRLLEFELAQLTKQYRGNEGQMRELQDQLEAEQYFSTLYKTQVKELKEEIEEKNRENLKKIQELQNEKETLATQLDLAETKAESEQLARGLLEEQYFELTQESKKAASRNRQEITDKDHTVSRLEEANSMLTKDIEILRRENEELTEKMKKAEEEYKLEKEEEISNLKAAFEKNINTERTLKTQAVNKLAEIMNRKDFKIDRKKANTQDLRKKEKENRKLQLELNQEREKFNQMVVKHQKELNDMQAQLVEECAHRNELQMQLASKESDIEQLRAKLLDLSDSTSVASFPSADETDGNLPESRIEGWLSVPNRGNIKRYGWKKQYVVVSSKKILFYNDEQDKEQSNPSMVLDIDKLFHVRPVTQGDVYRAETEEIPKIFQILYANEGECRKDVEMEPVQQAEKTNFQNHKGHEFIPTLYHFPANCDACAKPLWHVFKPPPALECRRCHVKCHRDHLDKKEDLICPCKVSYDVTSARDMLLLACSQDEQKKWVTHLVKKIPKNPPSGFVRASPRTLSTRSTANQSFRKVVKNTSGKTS

Cc1cc(O)cc(C)c1/C=C/c1cncc(C(N)=O)c1
inhibition [1]: 2.16%
inhibition [2]: 3.14%
inhibition [3]: 2.74%
inhibition [4]: 2.79%
inhibition [5]: 5.83%
inhibition [6]: 0.33%
inhibition [7]: 3.49%
inhibition [8]: 1.71%
inhibition [9]: 3.29%
inhibition [10]: 2.2%
inhibition [11]: 3.29%
inhibition [12]: 3.18%
inhibition [13]: 2.02%
inhibition [14]: 0.33%
inhibition [15]: -0.09%
inhibition [16]: 1.07%
inhibition [17]: -0.35%
inhibition [18]: 1.1%
inhibition [19]: 1.48%
inhibition [20]: 0.72%

COc1cc2c(cc1Nc1nc(Nc3cccc(F)c3C(N)=O)c3cc[nH]c3n1)N(C(=O)CN1CCN(C(C)C)CC1)CC2
inhibition [1]: 8.82%
inhibition [2]: 3.64%
inhibition [3]: 8.43%
inhibition [4]: 4.61%
inhibition [5]: 10.1%
inhibition [6]: 3.86%
inhibition [7]: 5.6%
inhibition [8]: 2.44%
inhibition [9]: 2.36%
inhibition [10]: 0.72%
inhibition [11]: 0.34%
inhibition [12]: 0.62%
inhibition [13]: 2.82%
inhibition [14]: 4.37%
inhibition [15]: 20.1%
inhibition [16]: 2.2%
inhibition [17]: 10.3%
inhibition [18]: 1.68%
inhibition [19]: 2.89%
inhibition [20]: 3.57%

CN(c1ccc(NC(=O)NCCN2CCOCC2)cc1)c1ccnc(Nc2ccc(CS(C)(=O)=O)cc2)n1
inhibition [1]: 1.04%
inhibition [2]: 1.13%
inhibition [3]: 0.94%
inhibition [4]: 2.25%
inhibition [5]: 2.49%
inhibition [6]: 0.06%
inhibition [7]: 0.57%
inhibition [8]: 2.36%
inhibition [9]: 4.38%
inhibition [10]: 1.51%
inhibition [11]: 8.01%
inhibition [12]: 4.87%
inhibition [13]: 18.1%
inhibition [14]: 1.1%
inhibition [15]: 3.56%
inhibition [16]: 2.14%
inhibition [17]: 2.69%
inhibition [18]: 1.38%
inhibition [19]: 2.28%
inhibition [20]: 1.79%
